# Bioassay records deposited in PubChem BioAssay by several laboratories.
# rCAG RNA binder – binders of r(CAG) RNA repeats, primary screen, biochemical, fluorescence; r(CAG) RNA repeat, TO-PRO-1 dye displacement fluorescence; inhibition, % at 3 µM; 370,000 tested, 1.3% active; AID 651821, 2012;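 active = inhibition above the plate cutoff, the mean of all test compounds on that plate plus 3 SD, cut at about 35% in these data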;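 note: 0% = DMSO alone and 100% = 100 µM mitoxantrone as full dye displacement; higher means more dye released from RNA so lower well fluorescence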
# GRIN3A LBD mod – binders of NR3A ligand-binding domain, primary screen, biophysical, differential scanning fluorimetry, uHTS. Glutamate receptor ionotropic, NMDA 3A (GRIN3A) ligand-binding domain. NR3A LBD differential scanning fluorimetry, Tm shift; 0% = protein alone, 100% = glycine-bound protein. Tm shift relative to glycine control, % at 25 µM. 340,000 tested, 2.5% active. AID 1259313, 2017;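 active = melting temperature shift of at least 10% of the positive control shift, at one fixed dose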
# FAS TE block – FAS thioesterase domain inhibitors, primary screen, biochemical, fluorescence intensity, uHTS. recombinant FAS-TE, OMFH fluorogenic substrate, fluorescence endpoint. inhibition, % at 15 µM. 360,000 tested, 0.67% active. AID 602261, 2012;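 active = compounds whose normalised, plate-corrected inhibition of enzyme fluorescence in the single-dose primary screen is 50% or more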;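 note: 0% = DMSO with enzyme and 100% = substrate without enzyme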
# MPTP inh – mitochondrial permeability transition pore inhibitors, primary screen, biochemical, isolated mouse mitochondria, absorbance | 360,000 tested, 1.4% active | Ca2+ swelling absorbance, 30 min | AID 602449, 2012 | inhibition, % at 10 µM;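 active = inhibition of 50% or more, scaled per plate between neutral and stimulator controls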;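 note: 0% = DMSO wells given calcium and 100% = 1 mM EGTA wells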
# Myeloid diff MLP – induction of myeloid progenitor differentiation, primary screen, cell-based, flow cytometry, MLPCN library. calls only at 10 µM. ER-HoxA9 myeloid progenitors, lysozyme-GFP differentiation. 360,000 tested, 1% active;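 active = normalized GFP-positive differentiation at or above the plate's own cutoff, the solvent-only control mean plus 3 SD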;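 note: cells exposed to compound for four days before flow analysis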
# Myeloid diff CP1 – inducers of myeloid progenitor differentiation, confirmation, cell-based, GFP/Mac1 flow cytometry, cherry pick 01 | ER-HoxA9 myeloid progenitors, GFP/Mac1 double-positive flow | 2,300 tested, 2% active | shares compounds with Myeloid diff MLP | calls only | AID 651706, 2012;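 active = share of green or green-and-red cells above 9 and 9% in run 1 or 4 and 3% in run 2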
# GFP autofluor – flagged as fluorescent in myeloid differentiation counter-screen. shares compounds with Myeloid diff MLP. ER-HoxA9 myeloid progenitors, no estrogen, GFP autofluorescence flow cytometry; vehicle wells 0%, positive control 100%. fluorescence response, % (concentration not given with the values). 2,300 tested, 7.4% active;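 active = over 5% cells positive for green fluorescent reporter, or over 2% positive for both it and APC stain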;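 note: range taken on the double positive population between DMSO and positive control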
# * marks the source's active call; other numbers are inactive results; i = inactive; · = no result shown; + = active, no number. Hits are enriched below; roughly 5.7% of the tested compounds scored in any of these assays.
SMILES,rCAG RNA binder,GRIN3A LBD mod,FAS TE block,MPTP inh,Myeloid diff MLP,Myeloid diff CP1,GFP autofluor
Cc1cc(=O)n(CNC(=O)c2ccccc2)c(=S)[nH]1,-1,1,-10,0,i,i,3
O=C(O)c1cccc(NC(=O)c2ccc(CN3C(=O)c4ccccc4C3=O)cc2)c1,16,-1,-3,-1,i,·,·
Cc1ccc(NC(=S)Nc2cccc3cnccc23)cc1C,-1,-2,4,-1,i,i,2
CN(Cc1ccccc1)C(=O)c1[nH]cnc1C(=O)Nc1cccc(Cl)c1,2,-1,22,0,i,·,·
O=C(Nc1sc2c(c1C(=O)NCC1CCCO1)CCCC2)c1cccs1 (configuration not stated),3,·,37,1,i,i,0
COc1ccccc1N1CCN(S(=O)(=O)CCNC(=O)CCc2ccccc2)CC1,-2,·,-4,-1,i,·,·
COc1nc(N/N=C/c2ccc(-c3ccccc3[N+](=O)[O-])o2)nc(N2CCOCC2)n1,1,-2,-4,0,i,·,·
COC(=O)C1=C(C)N(Cc2ccc(C(F)(F)F)cc2)C(=NCc2ccccc2C(F)(F)F)NC1c1ccc(C(F)(F)F)cc1 (configuration not stated),1,·,·,·,·,·,·
COc1cccc(CNC(=O)[C@H]2CCCN2C(=O)[C@H]2CCCN2S(=O)(=O)c2cccc(C)c2)c1,1,·,·,·,·,·,·
COc1ccc(-c2[nH]c(-c3ccc(C(=O)O)cc3)nc2-c2ccccc2)cc1,25,1,-1,4,i,·,·
CCN(CC)CCOc1cc2c(nn1)Oc1ccccc1N2C,1,0,-8,0,i,i,0
COc1cc(NS(=O)(=O)c2ccc(NC(=O)c3ccc(C)o3)cc2)nc(OC)n1,6,0,-5,0,i,·,·
NC(=O)CC(NC(=O)c1ccccc1)c1ccc(NCc2ccc(F)cc2)c([N+](=O)[O-])c1 (configuration not stated),4,-1,-6,-2,+,i,0
COc1ccc(CC(=O)NN2C(=O)c3ccccc3C2=O)cc1,0,-8,-7,0,+,i,0
COCCn1nnnc1CN1CCN2CCCC2C1 (configuration not stated),0,4,-6,-1,+,i,0
CCOc1ccc(N(CC(=O)Nc2cc(Cl)ccc2C)S(C)(=O)=O)cc1,-2,2,13,-1,+,i,0
CC/C(=N/NC(=O)c1ccc2c(c1)OCO2)c1ccccc1O,1,1,19,9,i,i,0
CCC(=O)Nc1ccc(C(=O)NNC(=O)C2CCCCC2)cc1,-2,1,-3,0,i,·,·
Cc1ccc(C2=NN(S(C)(=O)=O)C(c3cccs3)C2)cc1 (configuration not stated),2,-1,3,-8,i,i,0
c1coc(-c2nc3c4ccccc4ccn3c2Cc2ccsc2)c1,15,·,·,·,·,·,·
CCCn1c(=N)n(CC(=O)C(C)(C)C)c2ccccc21,-11,1,-1,-3,i,·,·
O=C(NC(=S)NCCN1CCOCC1)c1cccc(Cl)c1,-3,-2,-10,-1,i,i,0
N=C1S/C(=C\c2ccco2)C(=O)N1c1nccs1,8,-1,-1,-2,i,·,·
O=C(Nc1ccccc1F)c1ccc([N+](=O)[O-])s1,-1,0,-4,-1,+,i,0
CCOc1cc(C)nc(NCc2ccccc2)n1,-4,5,-3,-1,+,i,4
SMILES,rCAG RNA binder,GRIN3A LBD mod,FAS TE block,MPTP inh,Myeloid diff MLP,Myeloid diff CP1,GFP autofluor
COc1cc(/C=C/C(=O)OC[C@H]2O[C@H](OC3(CO)OC(CO)C(O)C3O)[C@H](O)[C@@H](O)[C@@H]2O)ccc1O (some centres not stated),2,1,-9,-1,i,i,0
O=C(/C=C/c1ccccc1Cl)Nc1ccncc1,5,7,-6,0,+,i,0
CCOc1ccccc1/C=N/NC(=O)c1nnn(-c2nonc2N)c1CN1CCCCCC1,2,0,3,4,i,·,·
C=CCn1c(C)cc(-c2csc(NCC)n2)c1C,3,-6,-78,1,+,i,0
O=C(c1ccc(Cl)cc1)N1CCC(Oc2cccnc2)CC1,0,·,·,·,·,·,·
CN(C)CCN(C(=O)c1ccccc1Cl)c1nc2c(Cl)cccc2s1,-3,-6,16,-1,+,i,1
CCOC(=O)N1CCN(C(=O)c2cc(COc3ccc4ncccc4c3)on2)CC1,-7,-2,-5,37,i,·,·
COC(=O)c1cc2c(c3c4ccccc4n(S(=O)(=O)c4ccc(OC)cc4)c13)C(=O)N(Cc1ccco1)C2,25,·,·,·,·,·,·
CCCCCCCCNC(=S)NCCN1CCCCC1,-2,1,-11,4,i,i,0
Cc1ccc(Cl)cc1NC(=O)COC(=O)c1ccccc1O,-2,1,-7,1,i,·,·
CC(C)OC(=O)CSc1nnc(Cc2ccccc2)n1C,-4,-1,-8,0,+,i,0
CC(=O)Oc1ccc(Cn2cnc3cc4ccccc4cc32)cc1,4,-1,16,7,i,i,0
CN1/C(=C\C(=O)c2cncc(Br)c2)C(C)(C)c2ccccc21,-6,-2,10,3,+,i,20*
S=C(NC1CC1)NC1CCCc2ccccc21 (configuration not stated),-2,-3,1,0,i,i,0
O=C1CCC/C=C/C[C@@H](CC(=O)N(CCO)Cc2ccccc2)C(=O)NC[C@@H](c2ccccc2)O1,-7,0,-10,0,i,i,0
S=C(Nc1ccc(I)cc1)OC1CCC12CCC(c1ccccc1)CC2 (configuration not stated),17,·,·,·,·,·,·
O=C(O)COc1ccccc1C=NNC(=O)Cc1cc(=O)[nH][nH]1,7,·,·,·,·,·,·
CCOC(=O)c1sc2nc3c(SCCC#N)cc(C(=O)c4cc(F)ccc4O)cn3c(=O)c2c1C,9,6,14,6,+,i,0
